This note sets out measurements from PubChem BioAssay (NCATS).

Records with an inconclusive call do not appear. A number with no mark means an inactive call. Activity calls are given as the source filed them. Calls follow the shape of the dose curve; as a rule, active = well fitted cell-killing curve with a large enough effect; inconclusive = small, poorly fitted or top-dose-only effect; inactive = flat fitted curve, though single readings scatter.
Potency is read from the fitted curve at half-maximal effect.

A short description of this assay: qHTS of pediatric cancer cell lines to identify multiple opportunities for drug repurposing: Confirmatory screen for A673 cells (AID 1347110).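 Also: cells exposed to compound for 48 h before the viability read; nearly all actives have a fitted effect of over 65% in size.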 The note with it: A673 Ewing sarcoma cell viability; series mostly up to 45.9 µM; activity change, negative = cytotoxicity: at the top concentration. An excerpt: Drug repurposing or repositioning has been offered as a strategy for drug development in oncology programs. This approach has special potential for childhood cancers and other rare or orphan diseases, where the expected return on new drug development has been a disincentive to pharmaceuticals.
In this project we exploit the poly-pharmacology of drugs to discover new indications via phenotypic screening of a panel of 19 well-characterized cell lines derived from solid tumors seen in children and adolescents. The goal is to identify approved drugs with previously unrecognized anticancer properties that has the potential to reveal new mechanisms and biological processes involved in carcinogenesis or drug resistance. We employed a titration-based paradigm (quantitative high-throughput screening or qHTS), where all compounds were tested at multiple concentrations for their effect on cell viability. Concentration-response curves (CRCs) were derived directly from the primary screen, and both potency and efficacy values were used to identify compounds with robust bioactivity profiles. We screened the NIH Chemical Genomics Center (NCGC) Pharmaceutical Collection (NPC) and Mechanism Interrogation Plate (MIPE) small molecule collections of approved and investigational compounds against these cell lines; and measured metabolically active cells after 48 hours of compound treatment as a proxy for cell viability.
Assay Submitter: Nathalia J. Martinez, National Center for Advancing Translational Sciences, National Institutes of Health, Rockville, MD, USA; email: natalia.martinez@nih.gov.
[1] Shen, M et al. Quantitative high-throughput phenotypic screening of pediatric cancer cell lines identifies multiple opportunities for drug repurposing. Oncotarget 2017 Dec 19;9(4):4758-4772. PMID 29435139.
The cells were obtained from University of North Carolina (UNC), Pediatric Preclinical Testing Program (PPT), and Coriell Institute (CI).
qHTS cell viability assay:
Cells were assayed in growth media at a density of 500-1,000 cells/well. Five microliters of cells were dispensed into 1,536-well, white, solid-bottom, TC-treated plates (Greiner Bio One) using a multidrop dispenser and incubated at 37 degrees C, 5% CO2, under a humidified atmosphere for 5 hours. Twenty-three nanoliters of compounds and controls (neutral control DMSO or positive control bortezomib at final concentration of 2.3 uM) were subsequently transferred by Kalypsys pintool. For primary screens, the MIPE collection was tested at 11-point dilutions (final concentrations range from 0.78 nM to 46 µM) and the NPC collection at 8-point dilutions (final concentrations range from 0.59 nM to 46 µM). Compounds tested in follow-up screens were assayed at 11-point dilutions. Cells were incubated for 48 hours, followed by addition of 3 uL of CellTiter-Glo (Promega). After a 15min incubation at room temperature, samples were analyzed for luminescence intensity using a ViewLux High-throughput CCD imager equipped with clear filters.
(In qHTS, concentration-response curves come from the screen itself.)
With `CN(Cc1cnc2nc(N)nc(N)c2n1)c1ccc(C(=O)N[C@@H](CCC(=O)O)C(=O)O)cc1`, the Potency is 0.0329 µM (active).
The same measure, in the same setting: the figure for `CC(C)C(=O)Nc1ccc([N+](=O)[O-])c(C(F)(F)F)c1` is 10.4 µM (active); for `CCCCc1oc2ccccc2c1C(=O)c1cc(I)c(OCCN(CC)CC)c(I)c1` it is 56.2 µM (active).
Turning to `CC(C)Cc1ccc(C(C)C(=O)O)cc1` (stereo not given), the Potency is 6.57 µM (active).
Same read-out and setting: the figure for `O=C1c2c(O)ccc(O)c2C(=O)c2c(NCCNCCO)ccc(NCCNCCO)c21` is 0.147 µM (active).
Take `NC12CC3CC(CC(C3)C1)C2`: the “activity change, negative = cytotoxicity” value is 10.3%.
Regarding `O=C(c1ccc(OCCN2CCCCC2)cc1)c1c(-c2ccc(O)cc2)sc2cc(O)ccc12`, the Potency is 20.8 µM (active).
The same measure, in the same setting: the figure for `CS(=O)(=O)CCNCc1ccc(-c2ccc3ncnc(Nc4ccc(OCc5cccc(F)c5)c(Cl)c4)c3c2)o1` is 20.8 µM (active).
On the same count and under the same terms, the same measure for `NC(=O)NO`: 0.414 µM (active).
The same measure, in the same setting: the same measure for `COC(=O)Nc1nc2ccc(C(=O)c3cccs3)cc2[nH]1`: 0.147 µM (active); for `O=C(Nc1ccc([N+](=O)[O-])cc1Cl)c1cc(Cl)ccc1O`: 5.12 µM (active); for `CN1CCN(CCCN2c3ccccc3Sc3ccc(Cl)cc32)CC1`: 7.37 µM (active).
Turning to `CS(=O)(=O)Nc1ccc([N+](=O)[O-])cc1Oc1ccccc1`, the “activity change, negative = cytotoxicity” value was -18.3%.
As for `CC[C@@]1(O)C(=O)OCc2c1cc1n(c2=O)Cc2cc3c(CN(C)C)c(O)ccc3nc2-1`, the Potency is 0.131 µM (active).
For the molecule `COc1cc2c(c(OC)c1OC)-c1ccc(OC)c(=O)cc1[C@@H](NC(C)=O)CC2`, the Potency is 0.0316 µM (active).
